# Compound activity from PubChem BioAssay.
# The list is not random: actives were taken first. Their share in the collection is about 6.6%.
# HT1080 IDH1KD tx: qHTS for induction of synthetic lethality in tumor cells producing 2HG: qHTS for the HT-1080-IDH1KD cell line | HT-1080 IDH1 knockdown viability, ATP luminescence, 48 h | Potency, µM (doses to about 46.1 µM), without a hit: at the highest dose activity, negative = toxicity, most hits filed as cytotoxic | 360,000 compounds, 2% hits;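 also: 0% = DMSO wells and -100% = cell-free medium wells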
#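 Knockdown cells (IDH1KD HT-1080) received compounds 2 h after plating at 750 cells/well and were kept 48 h at 37 °C in 5% FBS RPMI. A CellTiter-Glo luminescence read gave % activity for curve fitting.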
# HepG2 viability: qHTS for Inhibitors of TGF-b: Cytotox Counterscreen | HepG2 CAGA-GFP viability, ATP luminescence, 18 h | Potency, µM (series often up to 46.1 µM), inactives show at the top dose activity change, negative = cytotoxicity, hits mostly cytotoxic | 410,000 compounds, 0.76% hits | AID 588856, 2011
#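 HepG2 CAGA-GFP cells (1000/well, DMEM with 1% FBS) received compound, then TGF-beta at 500 pg/mL final, and were incubated 18 hours at 37 degrees C. Viability was read by CellTiter-Glo luminescence. Media-only wells were set as complete cell-killing and DMSO as no toxicity.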
# KB-3-1 tox: qHTS assay for MDR1-selective chemotherapeutics: Primary screen using the parental adenocarcinoma cell KB-3-1. Potency, µM (doses to about 46.1 µM), actives largely listed as cytotoxic. KB-3-1 viability, CellTiter-Glo ATP luminescence, 72 h. 400,000 compounds, 1.4% hits; also: % is scaled to controls: 0 for no effect and ±100 for the full control effect; nearly all actives have a fitted effect of over 60% in size
#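 Multi-concentration cytotoxicity screen in KB-3-1 cells grown in DMEM lacking phenol red with 10% FBS. After 72 h at 37 °C with compound, ATP-dependent luminescence was recorded.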
# HT1080NT lethal: qHTS for induction of synthetic lethality in tumor cells producing 2HG: qHTS for the HT-1080-NT fibrosarcoma cell line | HT-1080-NT fibrosarcoma viability, CellTiter-Glo ATP luminescence, 48 h | Potency, µM (doses to about 46.1 µM), inactives show top-dose activity, negative = less viability, most hits filed as cytotoxic | 360,000 compounds, 1.6% hits | AID 686970, 2013;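 also: NT is the 2HG producing partner of a matched IDH1 knockdown line; 0% = DMSO-treated cells and -100% = media-only wells without cells; nearly all actives have a fitted effect of over 55% in size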
#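 Toxicity toward the 2HG-producing NT line was scored as %Activity, normalised to DMSO and no-cell wells, from CellTiter-Glo luminescence after 48 hours' treatment.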
# KB-V1 MDR tox: qHTS assay for MDR1-selective chemotherapeutics: Primary screen using the drug-selected MDR subline cells KB-V1; KB-V1 MDR cells viability, CellTiter-Glo, 72 h; Potency, µM (highest dose often 46.1 µM), hits mostly cytotoxic; 400,000 compounds, 3.4% hits; AID 1347076, 2019; also: % is scaled to controls: 0 for no effect and ±100 for the full control effect; nearly all actives have a fitted effect of over 60% in size
#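 KB-V1 cells (P-gp-expressing MDR subline of KB-3-1) in phenol-red-free DMEM with 10% FBS were exposed to library compounds over a concentration series for 72 h at 37 degrees C. Viability read by CellTiter-Glo luminescence; concentration-effect curves fitted after normalization.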
# TGFb SMAD3 inh: qHTS for Inhibitors of TGF-b; HepG2 CAGA-GFP TGF-b/SMAD3 reporter, GFP fluorescence, 18 h; TGF-beta stimulated, 500 pg/mL final; Potency, µM (highest dose often 46.1 µM), without a hit: top-dose activity, negative = inhibition, usual class: inhibitors; 410,000 compounds, 1.2% hits; AID 588855, 2011; also: % is scaled to controls: 0 for no effect and ±100 for the full control effect; nearly all actives have a fitted effect of over 65% in size
#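 TGF-beta reporter screen: HEPG2 CAGA-GFP, 1% FBS, 500 pg/mL TGF-beta final, 18 h; per-cell GFP summed per well; curves fitted and categorized by class.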
# Numbers without * were called inactive; i = inactive; u = inconclusive; x = not tested or not shown. Calls follow the shape of the dose curve; as a rule, active = well fitted curve in the direction sought with a large enough effect; inconclusive = small, poorly fitted or top-dose-only effect, or another doubt; inactive = no such curve, though single readings can be large; an effect the other way counts as inactive or inconclusive. Potency is read from the fitted curve at half-maximal effect.
SMILES,HT1080 IDH1KD tx,HepG2 viability,KB-3-1 tox,HT1080NT lethal,KB-V1 MDR tox,TGFb SMAD3 inh
COc1ccccc1OCC(=O)NCC1CCCCC1,7%,-52%,i,4%,21µM*,31%
Cc1ccc(C(=O)N/C(=C\c2ccc([N+](=O)[O-])cc2)C(=O)NCCc2ccccc2)cc1,11µM*,-34%,i,u,i,-24%
Cc1ccc(S(=O)(=O)Nc2ccc3cc([N+](=O)[O-])ccc3c2[N+](=O)[O-])cc1,u,-16%,u,2.6µM*,u,u
Cc1nc2c(C(=O)NCCc3ccccc3)c[nH]n2c(=O)c1Cc1ccc(F)cc1Cl,x,-49%,i,x,u,u
Cc1ccccc1CSCC(=O)Nc1c(C)n(C)n(-c2ccccc2)c1=O,3%,4%,i,1%,18µM*,1%
Cc1ccc(C(=O)CSc2nc(C)cc(C)c2C(=O)Nc2cccc(C)c2)cc1,x,-10%,i,x,i,0%
COc1ccc(CC(=O)NCC(c2cccs2)S(=O)(=O)c2ccc(Cl)cc2)cc1 (stereo not given),x,-20%,x,x,x,-16%
Cc1cc(NC(=O)CSCC(=O)N2CCN(c3cccc(C)c3C)CC2)no1,2%,1%,i,4%,i,-8%
O=C1CC(C(=O)Nc2ccc(Cl)cc2[N+](=O)[O-])C2(CCCCC2)O1 (stereo not given),15%,-52%,i,7%,15µM*,-36%
Cc1ccc(-c2n[nH]c(=S)n2C)cc1,-5%,-32%,u,-1%,16µM*,-1%
CCn1c(COc2ccccc2C)nnc1SCC(=O)CC(=O)Nc1ccccc1OC,-18%,-13%,i,-5%,8.2µM*,-13%
O=C(c1cc2sccc2n1Cc1ccccc1)N1CCN(c2nc3ccccc3s2)CC1,8.2µM*,3%,i,-5%,i,2%
Fc1ccc(C(CCNCc2ccccn2)c2ccc(Cl)cc2)cc1 (stereo not given),21µM*,13µM*,i,18µM*,i,u
CN1CCN(CCC(=O)Nc2ccc(Cl)cc2)CC1,x,-1%,i,x,i,3%
O=C(Nc1cccc(OCc2cc(=O)n3ccccc3n2)c1)Nc1cccc(C(F)(F)F)c1,x,-10%,x,x,x,-25%
CC(=O)c1cccc(NC(=O)Cn2nc(C)n3cccc3c2=O)c1,x,-10%,i,x,i,9%
Cc1cccc(Nc2nc(NCc3ccco3)c3ccccc3n2)c1,18µM*,10µM*,u,u,15µM*,u
CCn1c(=N)n(CC(O)COc2ccccc2)c2ccccc21 (stereo not given),x,-16%,i,x,i,32%
CCC1(c2ccc(F)cc2)NC(=O)N(CC(=O)NC2CCCC(C)C2C)C1=O (stereo not given),-15%,2%,i,-1%,16µM*,u
Cc1ccc(Cl)cc1N1CCN(C2(c3ccccc3)C(=O)c3ccccc3C2=O)CC1,x,-13%,i,x,i,2%
CC(C)(C)c1ccc(C(=O)Nc2sc3c(c2C(=O)O)CCC3)cc1,u,-6%,3.3µM*,-29%,u,-3%
